SMILES strings stand for the structures. Calls of active or inactive are those of the source.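 How the source made its calls, unless noted: active means NADPH fluorescence slope more negative than the mean of all samples by about 3 SD, 99.7% confidence; inactive means the rest.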

This is an account of results in PubChem BioAssay.

Assay [1] is described as follows: inhibitors of TNFa-induced NFkB p65 translocation, primary screen, imaging, HUVEC, MLSMR starter and 10KST1 sets (AID 438;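 active means inhibition above 20% together with a positive visual image hit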;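 further: compound added about 3h40 before a 20 min TNFalpha stimulation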;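 on inhibition: signal is the nuclear over cytoplasmic p65 intensity ratio per well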). The settings on record: HUVEC TNFa-induced p65 nuclear translocation; cell count: measured here: nuclei count (cytotoxicity indicator), at 2.08 µM; inhibition: at 2 µM, stronger effect = higher value, 0% TNFa-plus-vehicle, 100% no-TNFa wells.
The nature of assay [2]: reduction of polyQ htt aggregates in cells – imaging, exon1htt(103Q)mCFP cells, high-content imaging, primary screen (AID 483;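 active means visual image review flags a hit and inhibition of aggregation exceeds 20%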;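 further: compound exposure lasted 3 days before fixation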;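 on nuclei count: percent of the per-plate median nuclei count of sample wells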). The settings on record: exon1htt(103Q)mCFP cell line, aggregate imaging, at 2 µM; inhibition of aggregation: stronger effect = higher value; nuclei count: measured here: cell count, toxicity.
Assay [3] is described as follows: endothelial E-selectin expression blockers – imaging, HUVEC, immunofluorescence, MLSMR starter and 10KST1 sets, primary screen (AID 487;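 active means visually confirmed hit in the image check and inhibition above 20%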;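 on inhibition: signal is fraction of cell area covered by stained E-selectin grains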;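 on nuclei count: 100% = median nuclei count of all wells on the same plate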). The note with it: HUVEC TNFalpha-induced E-selectin immunofluorescence imaging, at 2 µM; inhibition: stronger effect = higher value; nuclei count: measured here: cell number, toxicity.
Assay [4] deals with Voltage-gated potassium channel subunit beta-2 (Rattus norvegicus) (UniProt P62483). Nature of the assay: inhibitors of rat Kvbeta2 reductase activity – biochemical, NADPH fluorescence, primary screen (AID 622;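 active means fluorescence slope higher than the sample average by over 3 SD, cut at about -0.22 in these data, passing the limit was not always enough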;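 further: slope of raw intensity against log time taken from 70 to 1610 s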). The settings on record: recombinant KvBeta, 4-cyanobenzaldehyde reduction, at 10 µM, stronger effect = higher value.
Assay [5] has the same target. Nature of the assay: enhancers of rat Kvbeta2 NADPH turnover – biochemical, NADPH fluorescence, primary screen (AID 623).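 Further: fluorescence intensity change per second fitted from 20 to 320 s.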 The note with it: Recombinant KvBeta, NADPH fluorescence decrease slope, 10 min; at 10 µM; stronger effect = lower value.
For assay [6], the target named is Alpha-2C adrenergic receptor (Homo sapiens) (UniProt P18825). The experiment in a line: compounds altering alpha2C-coupled GIRK flux – cell-based, HEK293 alpha2C/GIRK1/2, thallium flux, primary screen (AID 624;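 active means fluorescence slope after compound addition differing from the mean of all screened samples at 99.7% confidence, in either direction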;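 further: slope of fluorescence ratio to pre-addition baseline per second over 15 to 24 s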). The settings on record: thallium flux BTC fluorescence, at 10 µM, actives lie on both sides.
Assay [7] in a line: blockers of RIG-like receptor reporter activation – cell-based, Sendai virus stimulus, luciferase, 10K MLSCN set, TLR/RLR signaling modifier project, primary screen (AID 602276;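 active means inhibition at or above 50% at 10 µM; inactive means inhibition below 50%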;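 further: firefly luciferase from ISG56 promoter only with Renilla not read in this screen; 0% = Sendai virus plus DMSO and 100% = medium plus DMSO without virus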). The note with it: HEK293 RL24 IRF3 luciferase reporter, at 10 µM, stronger effect = higher value. On the technique in general: In a reporter assay the amount or activity of a reporter protein is the signal.
The nature of assay [8]: TLR3 IRF3 reporter activation blockers – cell-based, poly I:C stimulus, luciferase, 10K MLSCN set, primary screen (AID 602277;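 active means inhibition of the reporter signal at or above 50%; inactive means inhibition below 50%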). The settings on record: HEK293-TLR3 RL24 IRF3 luciferase reporter, at 10 µM, stronger effect = higher value.
The nature of assay [9]: Primary imaging screen for DUSP6 inhibitors that restore phospho-Erk in transfected HeLa cells, chemical complementation (AID 609;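 active means compounds giving at least 50% inhibition in the cell-based MKP-3 phosphatase rescue imaging test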;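 on inhibition: phospho-Erk level distribution per well compared with pooled transfected vehicle control wells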). The note with it: HeLa MKP-3 transfected, phospho-Erk imaging KS statistic, at 10 µM, cells stimulated with TPA for 15 min.
Assay [10] addresses Dual specificity protein phosphatase 6 (Homo sapiens) (UniProt Q16828). The description is as above. The note with it: HeLa MKP-3 transfected, phospho-Erk imaging KS statistic; at 10 µM; stronger effect = higher value; cells stimulated with TPA for 15 min.
Assay [11] deals with Muscarinic acetylcholine receptor M4 (Homo sapiens) (UniProt P08173). The experiment in a line: M4-linked GIRK flux change, two-sided – cell-based, HEK293 M4/GIRK, thallium flux, BTC-AM, M4 allosteric agonist project, primary screen (AID 625;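 active means fluorescence slope after compound addition differing from the mean of all tested samples at 99.7% confidence, mostly higher but some lower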;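 further: thallium influx through GIRK channels coupled to M4 in HEK293 cells with BTC-AM dye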). The note with it: at 10 µM, actives lie on both sides.
A short description of assay [12]: inhibitors of larval lipid processing in zebrafish, primary screen, whole organism, PED6 fluorescence, gall bladder and intestine (AID 686;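 active means a full or partial loss of lipid-probe fluorescence in the fish gall bladder, intestine or both, judged by eye; inactive means no fluorescence loss, or compound toxic to the fish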;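 further: larvae 5 to 7 days old with five fish per well; signal comes from phospholipase A2 cleavage of quenched PED6 carried via bile; overnight exposure to compound and PED6 before scoring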). The note with it: Zebrafish larvae PED6 lipid processing, fluorescence scoring; screened at 20 µM (by protocol).
Assay [13] in a line: loss of swimming-algae plug formation – whole organism, Chlamydomonas reinhardtii, WT vs cilia-less mutant, absorbance, 96-well, primary screen (AID 463189;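 active means inhibition at or above 50% relative to wild type and mutant plate controls; inactive means inhibition below 50%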;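 further: 0% = wild type cc124 cells in DMSO and 100% = ciliumless bld1 mutant cells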). The settings on record: Chlamydomonas reinhardtii gravitaxis, OD600 absorbance, 2 days; at 10 µM; stronger effect = higher value.
The mark [14] stands for this setting: measured here: cell density z-score.
Setting [15] is: measured here: nuclear c-Myc green intensity z-score.
[16] abbreviates: measured here: nuclear pErk red intensity z-score, stronger effect = higher value.

Chain of Voltage-gated potassium channel subunit beta-2 (Rattus norvegicus) (P62483 whole entry, looked up): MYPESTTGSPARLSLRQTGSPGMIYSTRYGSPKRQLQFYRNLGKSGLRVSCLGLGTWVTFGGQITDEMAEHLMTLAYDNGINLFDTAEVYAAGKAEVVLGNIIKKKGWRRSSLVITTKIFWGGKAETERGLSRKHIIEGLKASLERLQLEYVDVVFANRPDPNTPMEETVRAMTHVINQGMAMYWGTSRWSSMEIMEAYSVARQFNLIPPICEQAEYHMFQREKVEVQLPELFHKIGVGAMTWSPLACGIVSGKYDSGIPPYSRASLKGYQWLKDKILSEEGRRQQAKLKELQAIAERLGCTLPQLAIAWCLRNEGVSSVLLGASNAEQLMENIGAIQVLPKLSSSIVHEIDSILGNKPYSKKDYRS
Chain of Alpha-2C adrenergic receptor (Homo sapiens) (P18825 whole entry, looked up): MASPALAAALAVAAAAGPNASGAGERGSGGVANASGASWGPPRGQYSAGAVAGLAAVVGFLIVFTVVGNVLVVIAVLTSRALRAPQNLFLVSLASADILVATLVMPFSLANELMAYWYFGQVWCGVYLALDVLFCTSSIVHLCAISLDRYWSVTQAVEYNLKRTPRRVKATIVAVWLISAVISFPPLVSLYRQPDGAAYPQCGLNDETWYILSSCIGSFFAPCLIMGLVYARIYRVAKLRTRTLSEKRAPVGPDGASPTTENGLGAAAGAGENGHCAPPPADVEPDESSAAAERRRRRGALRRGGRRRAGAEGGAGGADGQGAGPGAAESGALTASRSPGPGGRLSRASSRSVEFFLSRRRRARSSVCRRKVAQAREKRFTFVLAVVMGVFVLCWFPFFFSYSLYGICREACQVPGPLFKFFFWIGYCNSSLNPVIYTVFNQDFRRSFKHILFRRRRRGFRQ
Chain of Dual specificity protein phosphatase 6 (Homo sapiens) (Q16828 whole entry, looked up): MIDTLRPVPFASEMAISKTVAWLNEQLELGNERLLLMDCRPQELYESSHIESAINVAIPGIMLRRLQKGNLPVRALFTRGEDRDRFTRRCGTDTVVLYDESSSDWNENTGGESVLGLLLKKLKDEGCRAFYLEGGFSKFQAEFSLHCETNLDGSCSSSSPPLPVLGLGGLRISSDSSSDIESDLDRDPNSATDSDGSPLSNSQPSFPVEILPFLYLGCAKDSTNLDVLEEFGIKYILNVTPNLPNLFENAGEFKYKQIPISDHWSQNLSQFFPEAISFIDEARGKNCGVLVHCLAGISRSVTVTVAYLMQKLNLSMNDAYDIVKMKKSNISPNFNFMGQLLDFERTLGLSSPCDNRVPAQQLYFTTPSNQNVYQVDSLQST
Chain of Muscarinic acetylcholine receptor M4 (Homo sapiens) (P08173 whole entry, looked up): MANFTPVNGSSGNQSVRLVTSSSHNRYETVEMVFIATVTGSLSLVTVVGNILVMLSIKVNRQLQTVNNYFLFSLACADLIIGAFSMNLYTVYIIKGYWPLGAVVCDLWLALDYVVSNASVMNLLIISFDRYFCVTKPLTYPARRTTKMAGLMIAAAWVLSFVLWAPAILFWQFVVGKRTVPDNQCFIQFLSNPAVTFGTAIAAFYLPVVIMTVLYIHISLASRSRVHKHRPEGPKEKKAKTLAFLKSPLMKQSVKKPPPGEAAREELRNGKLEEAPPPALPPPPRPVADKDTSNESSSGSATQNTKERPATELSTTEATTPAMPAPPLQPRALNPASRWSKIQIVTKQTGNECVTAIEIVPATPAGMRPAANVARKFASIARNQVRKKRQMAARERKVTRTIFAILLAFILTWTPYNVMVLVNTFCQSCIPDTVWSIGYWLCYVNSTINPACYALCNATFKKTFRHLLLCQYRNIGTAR

Take `CCn1c(SCC(=O)Nc2ccc3c(c2)OCO3)nnc1-c1ccccc1O`: the cell count in assay [1] was 468. The inhibition (commonly the change of the read-out against control, counted positive when it falls) in assay [1] was -6.3% (inactive); in assay [3], -143% (inactive); in assay [7], 11.9% (inactive); in assay [8], 0.128% (inactive). In addition, the inhibition of aggregation in assay [2] was 2% (inactive). Further, the nuclei count in assay [2] was found to be 113%; in assay [3], 151%. Moreover, in [4], the fluorescence slope was -0.5 (inactive). Moreover, the NADPH fluorescence slope in assay [5] was -5.6e-05 (inactive). In [6], the slope was 0.0056 (inactive).
For the compound `Cc1cc(C(=O)COC(=O)C2COc3ccccc3O2)c(C)n1CC1CCCO1` (stereo not given), in [1], the cell count was 460. Besides, the inhibition was 0.5% (inactive) in assay [1], -126% (inactive) in [3], 6.89% (inactive) in assay [7] and 22.4% (inactive) in [8]. The inhibition of aggregation in [2] was 19.3% (inactive). For the same compound, the nuclei count in assay [2] is 81.4%; in assay [3] it was 119%. For the same compound, the fluorescence slope in assay [4] was -0.373 (inactive). Also, in [5], the NADPH fluorescence slope was -4.2e-05 (inactive). Besides, in [6], the slope is 0.00612 (inactive).
As to `COc1ccc(-c2nc3n(n2)C(=O)CC(c2ccco2)S3)cc1` (stereo not given), in assay [1], the cell count worked out at 666. The inhibition is -10.3% (inactive) in assay [1], -11.5% (inactive) in assay [10] and -9.22% (inactive) in [13]. Besides, the nuclei count in [3] was determined as 135%. For the same compound, the z-score is -1.15 in [9] (setting [14]), -1.31 in assay [9] (setting [15]) and -2.71 in assay [9] (setting [16]). Besides, the fluorescence slope in assay [4] is -0.466 (inactive); in [11] it was 0.00655 (inactive). For the same compound, the NADPH fluorescence slope in [5] was -5.1e-05 (inactive). Moreover, in assay [12], the outcome was inactive.
As to `CCC(NC(=O)Nc1ncccc1C)(C(F)(F)F)C(F)(F)F`, the cell count in [1] is 612. Besides, the inhibition in [1] was 5.3% (inactive); in assay [3], -36.6% (inactive); in assay [10] it was 20.2% (inactive); in assay [13] it was 35.4% (inactive). This compound also registered a nuclei count in assay [3] of 104%. For the same compound, the z-score in assay [9] (setting [14]) is 1.12; in [9] (setting [15]), 0.397; in [9] (setting [16]), -1.61. In addition, the fluorescence slope in [4] is -0.508 (inactive); in [11] it was 0.00598 (inactive). Besides, in [5], the NADPH fluorescence slope was -1.7e-05 (inactive). Further, in assay [12], the call was inactive.
Take `O=c1[nH]c(NCc2ccccc2)nc2c1CCCC2`: the cell count in assay [1] is 580. Besides, the inhibition was 4.4% (inactive) in assay [1], 46% (inactive) in assay [3], -1.14% (inactive) in [7] and -4.72% (inactive) in [8]. For the same compound, in assay [2], the inhibition of aggregation is -3.3% (inactive). The nuclei count in assay [2] worked out at 112%; in assay [3] it was 101%. Also, the fluorescence slope in assay [4] is -0.348 (inactive). Further, the NADPH fluorescence slope in assay [5] was -3.1e-05 (inactive). In addition, in assay [6], the slope was 0.00472 (inactive).
For `COc1cc(OC)c(C2N(C)c3ccccc3N2C)cc1OC`, the cell count in [1] amounted to 403. Further, the inhibition in assay [1] was 1.7% (inactive); in assay [3], -64.6% (inactive); in assay [7] it was -3.76% (inactive); in [8], 26.3% (inactive). For the same compound, in assay [2], the inhibition of aggregation is -0.8% (inactive). The nuclei count is 111% in assay [2] and 105% in assay [3]. For the same compound, the fluorescence slope in [4] was -0.502 (inactive). Further, in assay [5], the NADPH fluorescence slope was -1.1e-05 (inactive). Also, the slope in assay [6] is 0.00623 (inactive).
As for `O=C(CCc1nc2ccccc2[nH]1)Nc1ccc2c(c1)OCO2`, in assay [1], the cell count was 310. For the same compound, the inhibition was -9.6% (inactive) in assay [1], -68.2% (inactive) in assay [3], -10.7% (inactive) in assay [7] and -26.2% (inactive) in assay [8]. Besides, the inhibition of aggregation in [2] is 23.8% (inactive). In addition, the nuclei count in [2] and in assay [3] was 111% throughout. Moreover, the fluorescence slope in [4] is -0.347 (inactive). Moreover, the NADPH fluorescence slope in assay [5] is 1.4e-05 (inactive). In addition, in assay [6], the slope was 0.00426 (inactive).
